Several values for one entry are separate records, joined by “and”; a condition that tells them apart may be missing. Identical values can stand only once. Out of some 350,000 compounds screened, about 31,000 (8.9%) were called active. Another 15% or so got no clear call; they are omitted. Calls follow the shape of the dose curve; as a rule, active = well fitted inhibition curve with a large enough effect; inconclusive = small, poorly fitted or top-dose-only effect; inactive = no such curve, though single readings can be large or run the other way. This excerpt belongs to a sample that is enriched for actives. Some compounds were tested as several samples or in several runs, with calls that do not always agree.
target: Histone-lysine N-methyltransferase EHMT2 (Homo sapiens) (UniProt Q96KQ7); test: qHTS Assay for Inhibitors of Histone Lysine Methyltransferase G9a; details: G9a H3K9 monomethylation, AlphaScreen, 2 h; series mostly up to 59 µM; activity, negative = inhibition: at the top concentration; also: nearly all actives have a fitted effect of over 75% in size
In short: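 Enzyme 20 nM + cpd, 15 min RT; add b-H3K9 pep 500 nM / SAM 20 uM; 2 h RT; anti-H3K9me1 Ab 0.5 ug/mL + SA donor / anti-rabbit acceptor beads 20 ug/mL each, 10 min; AlphaScreen read.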
% is scaled to controls: 0 for no effect and ±100 for the full control effect; potency is read from the fitted curve at half-maximal effect.

Chain of Histone-lysine N-methyltransferase EHMT2 (Homo sapiens) (Q96KQ7 913-1193 limits assumed): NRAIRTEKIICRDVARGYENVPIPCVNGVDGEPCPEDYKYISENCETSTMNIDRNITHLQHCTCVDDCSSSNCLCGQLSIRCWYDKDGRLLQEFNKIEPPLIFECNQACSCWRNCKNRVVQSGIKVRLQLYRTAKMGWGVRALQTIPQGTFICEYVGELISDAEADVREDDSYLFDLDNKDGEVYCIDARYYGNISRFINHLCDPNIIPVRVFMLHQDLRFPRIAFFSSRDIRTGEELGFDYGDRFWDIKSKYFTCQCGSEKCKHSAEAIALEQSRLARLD

activity, negative = inhibition, inactive:
CCNC(=O)Cn1nc(C)n2c(cc3c(OC)cccc32)c1=O 11.3%, O=[N+]([O-])c1ccccc1OCCCCN1CCCCC1 -12.4% [at 102 µM], CCc1nn(CC(=O)N2CCN(c3ccc(Cl)cc3)CC2)c(=O)c2cc3occc3n12 -0.323%, CCCNC(=O)CCn1cc(-c2ccc(OC)cc2)nc1CCN -5.65% [at 2.33 µM], Cc1ccc2oc(=O)c3cnn(CC(=O)NCc4ccccc4Cl)c3c2c1 11.1%, CC(=O)c1ccc(N2CCN(c3nc4c(S(=O)(=O)c5ccccc5)nnn4c4ccc(Cl)cc34)CC2)cc1 6.74%, COc1cccc(NC(=O)CN(C)C(=O)CSCc2nc3scc(-c4cccs4)c3c(=O)[nH]2)c1 -5.02%, Cc1nn(-c2ccccc2)c(C)c1NC(=O)COC(=O)c1cc(Cl)ccc1O -41% [at 102 µM], CCc1cc(C(=O)Nc2nnc(C3CC3)s2)sc1C 5.21% [at 12.7 µM], COc1cc(C(=O)N2CCN(c3ccc(Nc4ccc(C)cc4)nn3)CC2)cc(OC)c1OC 0.11%, CSCCC(NC(=O)c1ccccc1)C(=O)N1CCCCCCC1 (centres undefined) 35.6% [at 12.7 µM], CCN(C(=O)CSc1nc(N)cc(=O)[nH]1)C1CCS(=O)(=O)C1 (centres undefined) 6.8% [at 12.7 µM], CC(NC(=S)NC1CCCCC1)C(c1ccccc1)N1CCOCC1 (centres undefined) 2.9% [at 102 µM], O=C(CN1CCCSc2ccccc21)N1CCN(S(=O)(=O)c2cccc(F)c2)CC1 15.4% [at 12.7 µM], CCc1ccc(NC(=O)NC(C)c2ccc3c(c2)OCO3)cc1 (centres undefined) 11.5% [at 102 µM], CCOC(=O)CN1C(C(=O)c2ccccc2)=C(OC(=O)C(C)(C)C)c2ccccc2S1(=O)=O -8.05%, Cc1sc2c(c1C)c(=O)n(-c1ccccc1)c(=O)n2CC(=O)NCC1CCCO1 (centres undefined) 8.85% [at 102 µM], COc1ccc(NC(=O)C(=O)NCC(c2ccco2)N2CCc3ccccc3C2)cc1 (centres undefined) 24.1% [at 2.33 µM], CCN(CC)S(=O)(=O)c1cc([N+](=O)[O-])ccc1N=Nc1c(O)n(C)c2ccccc12 -0.516%, O=C(NCCS(=O)(=O)N1CCN(c2ccc(F)cc2)CC1)c1ccccc1Br 2.38%, COc1cc([N+](=O)[O-])ccc1NC(=O)COC(=O)CCOc1ccc(C)cc1 0.0833%, CCOC(=O)CNc1nc(Cl)nc(Nc2ccccc2)n1 -16.2% [at 102 µM], CC[C@H](C)C(=O)N[C@H]1CCCN1C(=O)/C=C/c1ccccc1 11.1% [at 2.33 µM], Cc1nnc(NC(=O)CSc2nc3c([nH]c4ccccc43)c(=O)n2-c2cccc(Cl)c2)s1 6.79%, O=C(CCc1nnc(Cc2ccc3c(c2)OCO3)o1)NCCc1ccccc1Cl 27.8% [at 0.501 µM], CCCCN(C(=O)C1CCC1)c1c(N)n(Cc2ccccc2)c(=O)[nH]c1=O -8.06% [at 12.7 µM], CCC(=O)N1N=C(c2ccc(OC)cc2)CC1c1cn(-c2ccccc2)nc1-c1cccs1 (centres undefined) 8.55%, CCOc1cc(-c2noc(CCCC(=O)NC3CCCCC3)n2)ccc1OC 28.6% [at 102 µM], Cc1ccccc1-c1ccc(C(=O)O)s1 3.48% [at 135 µM], Cc1cccc(C(=O)NCC(=O)OCC(=O)N(C)CC(=O)Nc2ccccc2Cl)c1 8.39%, O=C(CSc1nnc(COc2ccc(Cl)cc2)n1Cc1ccco1)N1CCNC1=O -16.3% [at 0.501 µM], Cc1ccc(S(=O)(=O)N2[C@@H](c3ccccc3F)C(C(=O)O)=CC[C@H]2c2ccc(Cl)cc2)cc1 -0.77% [at 2.33 µM], CC1CCCN(C(=O)c2cc(-c3ccco3)nc3ccccc23)C1 (centres undefined) -9.53% [at 2.33 µM], Cc1cccc(C)c1NC(=O)CSc1ccc([N+](=O)[O-])cn1 -14.7%, COc1ccc([C@H]2CC(=O)C=C(c3ccc(CO)cc3)C2)cc1 11.2% [at 0.501 µM], O=C(NCc1ccccc1)c1cc(-c2cccc(Cl)c2)on1 -0.805%, Cc1ccc(NC(=O)C2CCN(S(=O)(=O)c3cc(-c4noc(C)n4)ccc3C)CC2)c(C)c1 2.07%, O=C(CC(c1cccs1)N1Cc2ccccc2C1=O)Nc1ccc(F)cc1F (centres undefined) -1.76%, Cc1ccc(N/C=C/C(=O)c2ccccc2)cc1C -10.2%, Cc1ccc(-c2nnc(Nc3cccc(Br)c3)c3ccccc23)cc1S(=O)(=O)NCC1CCCO1 (centres undefined) -31.8%, COc1cc(C(=O)Nc2oc(-c3ccccc3)c(-c3ccccc3)c2C#N)cc(OC)c1OC -4.06% [at 102 µM], Cc1ccccc1CNC(=O)C1CCCN(S(=O)(=O)N(C)c2ccc(F)cc2)C1 (centres undefined) -0.195%, CCOc1ccc(C2C(=O)N(C3CCCCC3)CC(=O)N2CCC2=CCCCC2)cc1OC (centres undefined) -15.8%, COc1ccc(NC(=O)CCc2nnc3n(CC(C)C)c(=O)c4ccccc4n23)cc1OC 8.79%, O=C1/C(=C\c2cccnc2)CN(Cc2ccccc2)C/C1=C\c1cccnc1 -13.5%, COc1ccc(N(C)C(=O)CCS(=O)(=O)c2cccc3nsnc23)cc1 -39.4%, CCOc1ccc2nc(N3CCC(C(=O)Nc4cc(C)ccc4C)CC3)sc2c1 -3.63%, Cc1cc(N2CCN(S(=O)(=O)c3ccc(C)c(C)c3)CC2)c2ccccc2n1 22.6% [at 12.7 µM], CC(Oc1ccc(F)cc1)C(=O)Nc1ccccc1C(=O)NC1CC1 (centres undefined) -3.62% [at 102 µM], COc1ccccc1Nc1nc(N)nc(N)c1S(=O)(=O)c1ccccc1 27.8%, COc1ccc(C(=O)NCc2ccc(C)cc2)cc1S(=O)(=O)N1CCCC1 -16.6% [at 0.0925 µM], O=C(OCC(=O)N1CCCC1=O)c1cc(S(=O)(=O)N2CCOCC2)ccc1Cl -46.3% [at 102 µM], COc1ccc(NC(=O)C2=CC(c3ccc(OC)c(OC)c3)=NS(=O)(=O)N2C)cc1 -137% [at 102 µM], CS(=O)(=O)Nc1cccc(C2=NN(C(=O)c3cccc(F)c3)C(c3cccs3)C2)c1 (centres undefined) -0.685% [at 102 µM], Cc1ccc(S(=O)(=O)N2CCN(C(=O)Cc3sc(C)nc3-c3ccc(F)cc3)CC2)c(C)c1 -43.6% [at 102 µM], O=C(COc1cccc2c1CCNC2=O)NC1CCCCC1 8.64% [at 0.501 µM], O=C(OCC(=O)N1CCc2ccccc21)C1CCCN1S(=O)(=O)c1ccc(Cl)cc1 (centres undefined) 0.8% [at 2.33 µM], Cc1ccc(NC(=O)COC(=O)CN2CCCCCC2=O)c(C)c1 -2.73%, COc1ccc(C(=O)NC2CC2)cc1OC1CCN(Cc2ccc(SC)cc2)CC1 -9.68%, Cc1ccccc1Nc1nc(N)nc(CN2CCN(c3ccccn3)CC2)n1 -45.5% [at 12.7 µM], Cc1ccccc1NC(=O)Cc1nc(COC(=O)c2ccc(C(F)(F)F)cc2)cs1 5.04% [at 12.7 µM], COc1ccc(-c2noc(-c3ccc(N4CCN(c5ccccc5)CC4)c([N+](=O)[O-])c3)n2)cc1OC -34.5%, Clc1nc(NC2CCCC2)nc(N2CCOCC2)n1 -4.76% [at 102 µM], Cc1ccccc1NC(=O)Cn1cc(C(=O)c2cccs2)c2ccccc21 -6.24%, CC(C)(C)C(=O)COC(=O)c1cc(S(=O)(=O)N2CCCCC2)ccc1N1CCOCC1 -0.482% [at 102 µM], CCOc1ccccc1CNS(=O)(=O)c1cc(-c2cc(C)no2)ccc1C 36% [at 102 µM], Cc1nc2ccn(Cc3cccs3)c(=O)c2cc1C(=O)NCc1ccc(Cl)cc1 7.77%, COc1ccccc1OCC(=O)Nc1ccccc1C(=O)NC1CC1 -4.61% [at 0.501 µM], CCCCn1c(=N)c(S(=O)(=O)c2ccccc2)cc2c(=O)n3cccc(C)c3nc21 3.44%, CCCN1CCN(CCCNC(=O)Cn2nc(CC)n3c(cc4occc43)c2=O)CC1 2.34%, Brc1ccc(CSc2ccc(-c3ccco3)nn2)cc1 -9.49% [at 102 µM], COc1ccc(NC(=O)CSc2nc3ccccc3c(=O)n2C)cc1 7.85% [at 0.501 µM], O=C(Cc1cc(=O)[nH][nH]1)N/N=C/c1ccccc1[N+](=O)[O-] 9.5% [at 102 µM]

Potency, active:
COc1cc(Cl)c(C)cc1NC(=O)CSc1nnc(-c2cccnc2)n1Cc1ccco1 39.8 µM, COCCCNCC(=O)Nc1sc(C)c(C)c1C(=O)OC 1 µM, O=c1[nH]c(=S)[nH]c2[nH]c(=S)[nH]c12 1.58 µM and 1.26 µM, CN(C)CCOc1ccc(Cl)cc1C(C)(C)C 8.91 µM, CCN(CC)CCN(C(=O)c1ccc(N2C(=O)CCC2=O)cc1)c1nc2cc3c(cc2s1)OCO3 35.5 µM, CCOc1ccccc1-c1nc(CN2CCC(C(=O)N3CCOCC3)CC2)c(C)o1 89.1 µM, O=C(/C=C/c1ccco1)NC(=S)N1CCCCC1 70.8 µM, CN=c1scc(-c2cc(OC)ccc2OC)n1/N=C/c1c(C)[nH]c2ccccc12 12.6 µM, CCS(=O)(=O)N1Cc2ccccc2CC1C(=O)Nc1nc2ccc(F)cc2s1 (centres undefined) 31.6 µM, O=c1cc(CCl)nc2scc(-c3ccccc3)n12 50.1 µM, Fc1ccc(COc2cccc(-c3n[nH]c(=S)o3)c2)cc1 5.01 µM, Cc1ccc(C2Nc3cccc4cccc(c34)N2)cc1 10 µM, O=S(=O)(O)Oc1c[nH]c2ccccc12 2.51 µM, O=c1o[nH]c(-c2ccccc2)c1N=Nc1c(F)cccc1Cl 28.2 µM, COc1ccc(S(=O)(=O)NC(C)C(=O)Nc2cccc([N+](=O)[O-])c2)cc1 (centres undefined) 50.1 µM, COc1ccc(OCc2nnc3n2N=C(c2ccccc2)C(CC(=O)O)S3)cc1 (centres undefined) 1.58 µM, O=C1c2cccc3cccc(c23)C(=O)N1CCCCCc1n[nH]c(=S)o1 2.51 µM, COc1ccc(N2CCN(Cc3nnc(-c4ccccc4)o3)CC2)cc1 35.5 µM, Cc1sc(C2C(C#N)=C(N)N(c3cccc(Cl)c3)C3=C2C(=O)CCC3)cc1CN1CCOCC1 (centres undefined) 15.8 µM

Potency, inactive and 22.4 µM (active):
C[N+](C)(CCCCCC[N+](C)(C)CCCN1C(=O)c2cccc3cccc(c23)C1=O)CCCN1C(=O)c2cccc3cccc(c23)C1=O

Potency, inactive:
CCCC12CN3CC(CCC)(CN(C1)C3c1c[nH]c3ccc(OC)cc13)C2=O (centres undefined)
